Drawing on publication PMC5700166, this text covers binding signal for eleven sequences.

Numbering of substitutions follows the chain as printed.

Test in all cases: protein-binding microarray (PBM); PBM: ~300 nM protein, 6 mM HEPES pH 7.8, 80 mM KCl, 0.5 mM EDTA, 0.5 mM EGTA, 6% glycerol, 35 ng/ul poly-dIdC, 1% milk, 1 h, room temperature; Ap Aiptasia and Nv Nematostella (sea anemones) / Co Capsaspora / Aq Amphimedon (sponge) / Dm Drosophila / Hu human; RHD is the Rel homology domain; high values mean tight binding
Common to all, as to settings: dsDNA, one strand shown

One assay concerns the target T1, GST-Ap-NF-kB RHD (Exaiptasia pallida (Aiptasia), UniProt A0A913YAJ5 2-422).
T1 sequence: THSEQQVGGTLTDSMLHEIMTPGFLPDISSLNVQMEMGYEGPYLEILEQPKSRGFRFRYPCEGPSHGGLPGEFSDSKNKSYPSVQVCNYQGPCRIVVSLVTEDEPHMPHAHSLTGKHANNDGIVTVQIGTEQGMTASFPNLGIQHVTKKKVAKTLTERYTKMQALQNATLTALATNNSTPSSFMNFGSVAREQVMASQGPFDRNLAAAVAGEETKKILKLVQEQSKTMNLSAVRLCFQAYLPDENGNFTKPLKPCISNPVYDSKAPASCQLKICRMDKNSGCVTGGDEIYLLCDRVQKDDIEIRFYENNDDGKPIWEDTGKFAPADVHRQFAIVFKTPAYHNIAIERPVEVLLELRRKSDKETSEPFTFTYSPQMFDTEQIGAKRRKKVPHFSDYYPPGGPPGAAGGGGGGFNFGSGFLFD

Assay [1] has as its target T2, GST-Nv-NF-kB (Cys allele) (Nematostella vectensis, UniProt E5G601 2-411).
T2 sequence: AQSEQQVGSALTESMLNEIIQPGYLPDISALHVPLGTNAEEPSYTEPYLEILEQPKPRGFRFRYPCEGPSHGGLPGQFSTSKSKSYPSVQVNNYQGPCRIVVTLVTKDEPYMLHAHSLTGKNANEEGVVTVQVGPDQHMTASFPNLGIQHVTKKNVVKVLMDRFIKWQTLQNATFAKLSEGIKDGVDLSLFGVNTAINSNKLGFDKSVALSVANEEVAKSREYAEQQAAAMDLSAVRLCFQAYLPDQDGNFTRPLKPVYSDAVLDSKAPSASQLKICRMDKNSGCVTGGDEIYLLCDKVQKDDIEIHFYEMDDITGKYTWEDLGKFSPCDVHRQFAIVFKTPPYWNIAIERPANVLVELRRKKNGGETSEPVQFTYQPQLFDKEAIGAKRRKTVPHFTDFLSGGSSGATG

For assay [2], the target named is T3, GST-Nv-NF-kB (Ser allele) (Nematostella vectensis, UniProt A7UNT2 2-411).
T3 sequence: T2 sequence with Q21R, C66S, S207N, E215Q, V217A, E225K, A268E, D399E

Another assay concerns the target T4, GST-Co-NF-kB (Capsaspora owczarzaki, UniProt F1ARL5 200-546).
T4 sequence: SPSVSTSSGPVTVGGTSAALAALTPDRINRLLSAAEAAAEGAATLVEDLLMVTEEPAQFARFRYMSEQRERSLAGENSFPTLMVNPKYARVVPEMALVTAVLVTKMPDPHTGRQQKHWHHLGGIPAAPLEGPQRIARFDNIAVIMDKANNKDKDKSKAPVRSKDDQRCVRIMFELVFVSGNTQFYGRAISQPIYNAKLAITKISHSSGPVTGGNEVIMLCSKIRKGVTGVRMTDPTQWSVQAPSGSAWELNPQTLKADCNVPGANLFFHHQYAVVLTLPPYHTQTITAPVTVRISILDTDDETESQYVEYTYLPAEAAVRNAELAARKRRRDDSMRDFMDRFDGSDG

A further assay addresses T5, GST-Dm-Relish (Drosophila melanogaster, UniProt Q94527 99-473).
T5 sequence: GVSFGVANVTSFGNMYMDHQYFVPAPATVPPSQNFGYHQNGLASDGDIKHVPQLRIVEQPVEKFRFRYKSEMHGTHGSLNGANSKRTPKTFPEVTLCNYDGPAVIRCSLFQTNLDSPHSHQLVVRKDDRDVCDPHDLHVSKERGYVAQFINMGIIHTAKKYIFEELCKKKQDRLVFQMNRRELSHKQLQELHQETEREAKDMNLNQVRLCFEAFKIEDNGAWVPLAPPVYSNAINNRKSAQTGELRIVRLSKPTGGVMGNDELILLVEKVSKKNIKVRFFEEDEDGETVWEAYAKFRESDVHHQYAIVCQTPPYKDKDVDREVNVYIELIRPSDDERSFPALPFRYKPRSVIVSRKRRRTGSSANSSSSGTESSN

A further assay addresses T6, GST-Aq-NF-kB (Amphimedon queenslandica, UniProt A9Y5G7 2-389).
T6 sequence: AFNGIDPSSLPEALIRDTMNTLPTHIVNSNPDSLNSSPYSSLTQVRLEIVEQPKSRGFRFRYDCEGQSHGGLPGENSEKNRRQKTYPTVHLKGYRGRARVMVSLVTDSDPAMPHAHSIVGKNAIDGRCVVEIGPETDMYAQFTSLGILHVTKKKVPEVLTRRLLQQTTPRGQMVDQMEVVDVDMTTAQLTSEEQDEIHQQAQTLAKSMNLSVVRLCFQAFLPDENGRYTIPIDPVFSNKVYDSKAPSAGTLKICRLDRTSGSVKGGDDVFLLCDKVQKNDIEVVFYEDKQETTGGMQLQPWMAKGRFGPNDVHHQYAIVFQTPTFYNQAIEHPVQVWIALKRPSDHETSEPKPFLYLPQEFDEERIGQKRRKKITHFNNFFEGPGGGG

For another assay, the target named is GST-Hu-p50 (Homo sapiens, UniProt P19838 7-356).
Chain of GST-Hu-p50 (P19838 7-356): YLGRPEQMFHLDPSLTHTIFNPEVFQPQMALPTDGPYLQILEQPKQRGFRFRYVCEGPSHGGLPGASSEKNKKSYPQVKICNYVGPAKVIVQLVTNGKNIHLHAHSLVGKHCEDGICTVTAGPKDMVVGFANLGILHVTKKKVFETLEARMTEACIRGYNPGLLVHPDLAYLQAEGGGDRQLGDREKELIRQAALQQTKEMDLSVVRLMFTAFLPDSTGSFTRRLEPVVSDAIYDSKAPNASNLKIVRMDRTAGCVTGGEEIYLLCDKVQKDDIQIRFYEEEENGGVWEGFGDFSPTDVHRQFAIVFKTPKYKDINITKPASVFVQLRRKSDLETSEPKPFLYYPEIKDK

As to “CCGATTAACATCAAATGTTCCCCTGATGTTAATCGGGTCTTGATTCGCTTGACGCTGCTG”, the binding signal was 5.58 z-score with GST-Ap-NF-kB RHD; 6.77 z-score in assay [1]; 7.62 z-score in assay [2]; 9.87 z-score in the assay with GST-Co-NF-kB; 5.59 z-score in the assay with GST-Dm-Relish; 6.21 z-score with GST-Aq-NF-kB. The sequence further showed a binding signal with GST-Hu-p50 of 4.41 z-score.

Consider “CCGATTAACATCAAGTTCCCCCCTGATGTTAATCGGGTCTTGATTCGCTTGACGCTGCTG”, for which the binding signal with GST-Ap-NF-kB RHD turned out to be 7.37 z-score; in assay [1], 6.39 z-score; in assay [2] it was 7.26 z-score; with GST-Co-NF-kB, 10.1 z-score; with GST-Dm-Relish, 6.95 z-score; in the assay with GST-Aq-NF-kB, 6.03 z-score. The binding signal in the assay with GST-Hu-p50 amounted to 6.13 z-score.

In the case of “CCGATTAACATCAGAAAACCCCATGATGTTAATCGGGTCTTGATTCGCTTGACGCTGCTG”, the binding signal in the assay with GST-Ap-NF-kB RHD came out at 6.36 z-score; in assay [1], 5.53 z-score; in assay [2], 4.86 z-score; in the assay with GST-Co-NF-kB, 1.75 z-score; with GST-Dm-Relish, 8.35 z-score; in the assay with GST-Aq-NF-kB, 5.03 z-score. In the assay with GST-Hu-p50, this sequence yielded a binding signal of 5.88 z-score.

On to “CCGATTAACATCAAGTATTCCCCTGATGTTAATCGGGTCTTGATTCGCTTGACGCTGCTG”, for which the binding signal with GST-Ap-NF-kB RHD stood at 8.17 z-score; in assay [1], 9.28 z-score; in assay [2], 8.86 z-score; in the assay with GST-Co-NF-kB, 7.58 z-score; in the assay with GST-Dm-Relish, 7.14 z-score; in the assay with GST-Aq-NF-kB it was 6.74 z-score. Further, in the assay with GST-Hu-p50, the binding signal turned out to be 5.87 z-score.

Consider “CCGATTAACATCAAAACTTTCCCTGATGTTAATCGGGTCTTGATTCGCTTGACGCTGCTG”, for which the binding signal was 4.81 z-score with GST-Ap-NF-kB RHD; 8.68 z-score in assay [1]; 8.65 z-score in assay [2]; 6.16 z-score with GST-Co-NF-kB; 4.08 z-score in the assay with GST-Dm-Relish; 7.54 z-score with GST-Aq-NF-kB. Also, the binding signal in the assay with GST-Hu-p50 turned out to be 5.54 z-score.

For the sequence “CCGATTAACATCAATTTTCCCCATGATGTTAATCGGGTCTTGATTCGCTTGACGCTGCTG”, the binding signal is 6.24 z-score with GST-Ap-NF-kB RHD; 7.68 z-score in assay [1]; 9.27 z-score in assay [2]; 9.2 z-score with GST-Co-NF-kB; 2.3 z-score with GST-Dm-Relish; 5.53 z-score in the assay with GST-Aq-NF-kB. Further, in the assay with GST-Hu-p50, the binding signal came to 6.08 z-score.

For the sequence “CCGATTAACATCAAGGGGAATTATGATGTTAATCGGGTCTTGATTCGCTTGACGCTGCTG”, the binding signal in the assay with GST-Ap-NF-kB RHD came out at 7.82 z-score; in assay [1], 10.5 z-score; in assay [2], 11.4 z-score; with GST-Co-NF-kB, 6.37 z-score; with GST-Dm-Relish, 7.09 z-score; in the assay with GST-Aq-NF-kB it was 7.24 z-score. This sequence also yielded a binding signal in the assay with GST-Hu-p50 of 7.43 z-score.

As to “CCGATTAACATCAGGGGATTTCATGATGTTAATCGGGTCTTGATTCGCTTGACGCTGCTG”, the binding signal with GST-Ap-NF-kB RHD was found to be 9.36 z-score; in assay [1], 9.75 z-score; in assay [2], 10.8 z-score; with GST-Co-NF-kB, 3.46 z-score; in the assay with GST-Dm-Relish it was 8.36 z-score; in the assay with GST-Aq-NF-kB, 6.85 z-score. The sequence further gave a binding signal in the assay with GST-Hu-p50 of 7.42 z-score.

“CCGATTAACATCAAGGAACTCCCTGATGTTAATCGGGTCTTGATTCGCTTGACGCTGCTG”: the binding signal with GST-Ap-NF-kB RHD is 3.98 z-score; in assay [1], 3.82 z-score; in assay [2] it was 2.62 z-score; with GST-Co-NF-kB it was 1.49 z-score; with GST-Dm-Relish, 5.06 z-score; with GST-Aq-NF-kB, 5.06 z-score. The same sequence returned a binding signal with GST-Hu-p50 of 3.54 z-score.

In the case of “CCGATTAACATCACTATTCCCCCTGATGTTAATCGGGTCTTGATTCGCTTGACGCTGCTG”, the binding signal with GST-Ap-NF-kB RHD amounted to 5.37 z-score; in assay [1], 6.24 z-score; in assay [2], 7.08 z-score; in the assay with GST-Co-NF-kB it was 7.68 z-score; with GST-Dm-Relish it was 3.2 z-score; with GST-Aq-NF-kB it was 4.96 z-score. Moreover, the binding signal with GST-Hu-p50 came to 5.82 z-score.

For the sequence “CCGATTAACATCAAGGGGAATACTGATGTTAATCGGGTCTTGATTCGCTTGACGCTGCTG”, the binding signal with GST-Ap-NF-kB RHD turned out to be 8.04 z-score; in assay [1], 9.26 z-score; in assay [2], 8.56 z-score; with GST-Co-NF-kB, 6.16 z-score; in the assay with GST-Dm-Relish, 6.38 z-score; in the assay with GST-Aq-NF-kB, 6.62 z-score. Also, the binding signal in the assay with GST-Hu-p50 was 6.33 z-score.
